# Screening data (PubChem)
# In the library only some 7.5% were active in any assay of this set; here they are far more common.
# ELG1 genotox – inducers of genotoxicity in HEK293T ELG1-luciferase cells. HEK293T ELG1-luciferase reporter, luminescence, 16 h. Potency, µM (highest dose often 46 µM), without a hit: at the top dose activity change, positive = activation, usual class: activators. hit rate 1.3% among 330,000; note: % of control where 0% means no effect; nearly all actives have a fitted effect of over 60% in size
#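 Luminescence read-out: rising ELG1-luciferase signal, reflecting elevated ELG1 protein under genetic stress, flags genotoxic compounds. Cells were treated for 16 hr at 37 °C before ONE-Glo detection.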
# FLuc modulator – inhibits or activates purified firefly luciferase, miR-21 counter-screen; hit rate 6.9% among 360,000; AID 588342; purified FLuc, Km substrates, luminescence inhibition; Potency, µM (highest dose often 57.5 µM), for the others: at the highest dose activity change, negative = inhibition, most hits filed as inhibitors; P08659;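 note: plate controls were vehicle for no effect and reference inhibitor for full effect; nearly all actives have a fitted effect of over 55% in size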
# Target sequence (P08659 whole entry, looked up): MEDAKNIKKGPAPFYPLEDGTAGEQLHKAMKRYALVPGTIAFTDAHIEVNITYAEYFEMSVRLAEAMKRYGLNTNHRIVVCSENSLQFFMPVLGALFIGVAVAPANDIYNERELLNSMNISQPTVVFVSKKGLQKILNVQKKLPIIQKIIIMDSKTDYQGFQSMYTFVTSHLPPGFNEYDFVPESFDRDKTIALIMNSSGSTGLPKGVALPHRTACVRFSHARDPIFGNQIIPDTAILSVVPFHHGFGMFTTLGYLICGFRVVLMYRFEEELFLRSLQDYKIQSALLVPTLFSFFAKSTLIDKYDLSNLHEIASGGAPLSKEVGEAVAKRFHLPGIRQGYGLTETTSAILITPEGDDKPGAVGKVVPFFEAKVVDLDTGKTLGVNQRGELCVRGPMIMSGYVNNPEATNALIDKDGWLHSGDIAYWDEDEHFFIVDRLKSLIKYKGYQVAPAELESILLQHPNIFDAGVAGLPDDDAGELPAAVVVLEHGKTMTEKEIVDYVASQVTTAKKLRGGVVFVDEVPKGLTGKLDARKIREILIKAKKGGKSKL
#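 Purified P. pyralis luciferase (10nM final) with 10uM D-luciferin and 10uM ATP (Km levels) in 50mM Tris acetate pH 7.5, 10mM Mg acetate, 0.01% Tween-20, 0.05% BSA; qHTS 6-point titration, ~60 µM downward; luminescence read.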
# SMN2 splice up – SMN2 splice variant enhancement; Potency, µM (doses to about 46.1 µM), inactives show top-dose activity change, positive = activation, most hits filed as activators; hit rate 2.8% among 210,000; HEK293 SMN2-luciferase splicing reporter, luminescence, 30-36 h; note: % of control where 0% means no effect; nearly all actives have a fitted effect of over 55% in size
#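 HEK293 cells carry an SMN2 minigene-luciferase reporter in which exon 7 inclusion puts luciferase in frame. Cells were seeded at 2000 cells/well, attached for 10-12 hours, then exposed to compounds for 30-36 hours at 37C before ONE-Glo luminescence.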
# KinaseGlo FLuc – blocks Kinase-Glo luciferase, a counter-screen artifact | hit rate 0.28% among 200,000 | Kinase-Glo luciferase, ATP luminescence, 8 min | Potency, µM (titrated, usually from 38.3 µM), without a hit: at the top dose activity change, negative = inhibition, actives largely listed as inhibitors; note: % is set by controls: 0 for no effect and ±100 for the full control effect; nearly all actives have a fitted effect of over 60% in size
#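 Substrate mix (final 50 mM imidazole pH 7.2, 50 mM KCl, 7 mM MgCl2, 10 uM ATP, 0.01% Tween 20, 0.05% BSA) plus pin-tool compound, then Kinase-Glo detection mix; 8 min ambient, luminescence read.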
# Rab9 prom act – activates the Rab9 promoter | Huh7 Rab9 promoter-luciferase reporter, luminescence, 24 h | Potency, µM (doses to about 9.22 µM), inactives show top-dose activation, negative = inhibition, hits mostly activators | hit rate 2.8% among 320,000; note: % of control where 0% means no effect; nearly all actives have a fitted effect of over 60% in size
#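 Stable Rab9-luc Huh7, 1500 cells/well, 2 h settle; cmpd in DMSO, 24 h, 37 °C/5% CO2; luciferase reagent 10 min RT; luminescence.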
# NPC1 promoter act – activates the NPC1 promoter; hit rate 2.4% among 320,000; Potency, µM (top dose mostly 9.22 µM), for inactives: top-dose activation, usual class: activators; Huh7 NPC1 promoter luciferase reporter, 24 h; AID 485313; note: % of control where 0% means no effect; nearly all actives have a fitted effect of over 60% in size
#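 Stable NPC1-promoter luciferase Huh7 line; cpd (DMSO) 24 h, 37 °C, 5% CO2; Amplite luciferase reagent 10 min RT; luminescence readout. qHTS format.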
# Starred values were filed as active, the others as inactive; ? = inconclusive; . = no result given; ! = a repeat was not active. Calls come from the whole dose curve; as a rule, active = well fitted curve in the direction sought with a large enough effect; inconclusive = small, poorly fitted or top-dose-only effect, or another doubt; inactive = no such curve, though single readings can be large; an effect the other way counts as inactive or inconclusive. Potency is the fitted concentration of half-maximal effect.
SMILES,ELG1 genotox,FLuc modulator,SMN2 splice up,KinaseGlo FLuc,Rab9 prom act,NPC1 promoter act
CC(=O)N1CCN(C(=O)CNC(=O)c2cccs2)CC1,-1.7%,.,.,.,-3.4%,0.2%
COc1cccc(/C=N/Nc2nc3ccccc3[nH]2)c1O,?,2.69µM*,.,.,-16.3%,-23.8%
COc1ccc(-n2c(=O)c3c4c(sc3n(Cc3ccc(C)cc3C)c2=O)CCC4)c(OC)c1,.,-4.7%,1.5%,.,.,.
O=C(Nc1ccc(-c2cn3ccsc3n2)cc1)C1COc2ccccc2O1 (centres undefined),-0.6%,26.9µM*,8.7%,-2.7%,3.16µM*,?
c1ccc(COc2ccc(OCCCCN3CCCC3)cc2)cc1,?,12µM*,.,.,2.51µM*,2.24µM*
COc1ccc(NC(=O)C2CCN(C(=O)Nc3ccccc3)CC2)cc1S(=O)(=O)N(C)C,-2.0%,.,.,.,-2.7%,-3.0%
CCOc1ccc(CN(C)C(=O)CCN2C(=O)c3ccccc3C2=O)cc1OC,2.5%,-2.0%,.,.,-2.1%,-0.4%
COCCNC(=O)c1noc2c1CCc1cc(OC)ccc1-2,?,?,7.94µM*,-1.6%,?,3.55µM*
Cc1cccc(CNc2ccnc(-c3ccoc3)n2)c1,.,.,-35.0%,-7.7%,.,.
Cc1cccc(NC(=O)c2c(NC(=O)c3ccco3)sc3c2CCC(C)C3)c1 (centres undefined),.,3.8%,-16.8%,.,.,.
Cc1ccc(NC(=O)c2cc(-c3ccc(Br)s3)nc3ccccc23)cc1F,.,-1.8%,6.4%,.,.,.
Cn1ccnc1SCC(=O)c1ccc(O)cc1,12.3%,-17.6%,.,.,?,24.1%
O=C(Nc1ccc2c(c1)CCC2)C1CCCN(c2ncccn2)C1 (centres undefined),?,5.36µM*,12.6µM*,-4.0%,?,3.98µM*
CN=CC1=C(O)c2ccccc2C1=O,11.2%,2.9%,17.3%,-0.7%,0.4%,3.8%
O=C(Nc1csc([N+](=O)[O-])c1)Nc1ccccc1Cl,-6.2%,16.9µM*,.,.,15.1%,13.9%
O=C(N/N=C\c1cc(Br)cs1)c1ccncc1,-6.0%,?,.,.,3.6%,-38.2%
O=C(Nc1cccc(-c2nn[nH]n2)c1)c1cccs1,-3.0%,?,.,.,?,2.82µM*
CCCCC(=O)OCc1nc(N)nc(Nc2ccccc2C)n1,?,19µM*,10.3%,-2.6%,1.8%,1.8%
Cc1cc(NC(=O)Nc2ccccc2)n(C(C)(C)C)n1,-8.0%,4.5%,.,.,-4.9%,-3.1%
COC(=O)c1ccc(OC(=O)C2CSC3(C)CCC(=O)N23)cc1 (centres undefined),2.8%,-1.7%,.,.,-4.6%,-3.1%
O=C(Nc1ccccc1)Nc1ccc2ncoc2c1,?,12µM*,11.2µM*,-18.7%,?,?
CC(C)(C)c1ccc(C(=O)NC(Cc2c[nH]c3ccccc23)C(=O)OCC(=O)c2ccc(Cl)cc2)cc1 (centres undefined),.,-3.8%,.,.,.,.
Cc1[nH]n(C(N)=S)c(=O)c1N=Nc1ccc(S(=O)(=O)N2CCCC2)cc1,1.0%,19µM*,10.4%,0.5%,13.0%,-1.5%
Cc1ccc(O)c(N=Nc2ccccc2)n1,.,.,?,2.82µM*,20.6µM*,18.4µM*
C(=C\c1ccccc1)/C=N/Nc1nc2ccccc2s1,?,2.39µM*,14.1µM*,2.2%,1.26µM*,1.58µM*
SMILES,ELG1 genotox,FLuc modulator,SMN2 splice up,KinaseGlo FLuc,Rab9 prom act,NPC1 promoter act
COc1cccc(/C=C2\SC(=S)N(C(C)C(=O)NC3C=CS(=O)(=O)C3)C2=O)c1 (centres undefined),9.2%,?,.,.,12.0%,-5.9%
O=C(CCSc1ccc(Cl)cc1)N1CCN(c2ncccn2)CC1,?,19µM*,8.3%,-8.0%,24.9%,?
COc1ccc(-n2cc(CN[C@H]3CCCCNC3=O)c(-c3cccc(F)c3)n2)cc1,-1.6%,16.9µM*,.,.,-0.1%,-1.2%
Cc1ccc2oc(C(=O)Nc3sc4c(c3C(=O)NCc3cccnc3)CCCC4)cc(=O)c2c1,.,-0.6%,5.4%,.,.,.
COc1ccc(Cl)cc1S(=O)(=O)NCc1ccncc1,-10.3%,1.1%,.,.,-1.7%,0.0%
COc1ccc(-c2csc(NC(=O)c3ccccc3C(=O)O)n2)cc1,-0.3%,15.1µM*,-51.4%,-1.6%,-1.5%,-3.6%
COc1ccc(-c2cc(-c3ccccc3)nc(Cl)n2)cc1OC,-5.5%,?,.,.,0.3%,-14.0%
CCn1c(SCC(=O)Nc2ccccc2OC)nc2ccccc2c1=O,-24.0%,-0.4%,-16.1%,-1.5%,-4.9%,1.4%
Cc1ccc(NC(=O)Cn2c(-c3ccc4c(c3)OCO4)cn(-c3ccccc3)c2=O)cc1,.,12µM*,?,.,.,.
Cc1ccc(Nc2ccc(NCc3ccccc3)nn2)cc1C,?,16.9µM*,?,-11.1%,20.2%,13.5%
Clc1ccc(CSc2ccc(-c3ccco3)nn2)cc1,15.0%,?,?,-4.9%,?,?
Cc1ccc(NC(=O)Cn2c(=O)n(Cc3ccc4c(c3)OCO4)c(=O)c3ccccc32)cc1,.,2.6%,3.6%,.,.,.
Cc1cc(=O)[nH]c(N/N=C/c2c(F)c(F)c(F)c(F)c2F)n1,2.7%,4.0%,.,.,-5.6%,1.6%
Cc1cccc(C(=O)NC(=S)N2CCN(C(=S)NC(=O)c3cccc(C)c3)CC2)c1,-11.3%,-18.7%,-18.3%,3.5%,-12.0%,-5.6%
CN(C)c1ccc(C(=O)C(=O)c2ccccc2)cc1,16.7%,23.9µM*,.,.,?,17.6%
O=C(Nc1ccc(-c2cn3c(n2)SCC3)cc1)c1ccc2ccccc2n1,-11.8%,19µM*,19.4%,-0.1%,8.4%,20.7%
COc1cccc(NC(=O)COC(=O)C2CC3CCCC(C2)C3=O)c1 (centres undefined),-0.5%,-10.5%,.,.,-3.3%,4.8%
CN(CC(=O)Nc1cccc(S(=O)(=O)NC2=NCCC2)c1)Cc1cccc(F)c1,1.0%,6.0%,.,.,-1.7%,-7.2%
Cc1ccc(/C=C(\C#N)C(=O)Nc2ccc(Br)cc2)o1,.,3.0%,3.16µM*,.,.,.
Cc1occc1C(=O)Nc1sc2c(c1C(N)=O)CCC(C(C)(C)C)C2 (centres undefined),14.1%,?,-9.3%,15.4%,17.2%,4.0%
CCOC(=O)c1cnc(SCc2ccccc2)nc1N,7.31µM*,2.13µM*,5.62µM*,-0.8%,0.891µM*,1.58µM*
COC(=O)CSc1cnc2ccccc2n1,.,-1.6%,-12.9%,1.1%,.,.
Cc1cccc(OCC(=O)O/N=C(\N)c2ccccn2)c1,?,16.9µM*,?,-4.0%,13.5%,26.7%
COc1cccc(NC(=O)Cn2cnc3c(oc4nc5c(cc43)CCCC5)c2=O)c1,?,-1.8%,.,.,-4.0%,-0.9%
CC(C)(C)c1ccc(S(=O)(=O)CCc2ccccn2)cc1,20.6µM*,16.9µM*,9.3%,2.2%,?,?
Cc1cccc(OCC(=O)Nc2cccc(-c3nnc(-c4ccccc4)o3)c2)c1C,4.5%,1.7%,10µM*,-3.1%,20.1%,?
Cn1c(-n2c(-c3ccco3)nc3ccccc3c2=O)nc2ccccc21,-1.2%,21.3µM*,-10.2%,-6.1%,-5.5%,-0.1%
